Assay outcomes deposited in PubChem BioAssay by The Scripps Research Institute Molecular Screening Center.
The list is not random: actives were taken first. Their share in the collection is about 3.5%.
TEAD-YAP block – TEAD-YAP interaction inhibition; inhibition, % at 9.12 µM; 1.4% of 640,000 active; AID 1259422; HEK-TIYL cells, TEAD-Gal4/YAP UAS-luciferase luminescence; in the data active = inhibition above about 32%;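 also: 0% = median of test compound wells and 100% = reference inhibitor wells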
GPR151 activ – human GPR151 activation; Q8TDV0; PathHunter beta-arrestin GPR151 cells, luminescence; activation, % at 11.2 µM; 1% of 650,000 active; in the data active = activation above about 4.9%;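 also: 0% = median of compound wells and 100% = cells with positive control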
Target sequence (Q8TDV0 whole entry, looked up): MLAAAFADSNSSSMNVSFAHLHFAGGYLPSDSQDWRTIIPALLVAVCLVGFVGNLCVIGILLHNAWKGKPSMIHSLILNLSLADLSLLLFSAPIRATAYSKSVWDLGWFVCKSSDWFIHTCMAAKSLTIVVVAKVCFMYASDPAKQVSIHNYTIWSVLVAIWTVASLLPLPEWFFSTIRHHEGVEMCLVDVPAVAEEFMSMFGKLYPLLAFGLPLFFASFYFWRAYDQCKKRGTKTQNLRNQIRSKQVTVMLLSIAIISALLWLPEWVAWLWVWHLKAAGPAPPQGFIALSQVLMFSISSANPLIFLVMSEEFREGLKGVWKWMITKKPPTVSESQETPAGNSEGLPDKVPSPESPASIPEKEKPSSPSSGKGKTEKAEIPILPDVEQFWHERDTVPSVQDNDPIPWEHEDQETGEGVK
MITF primary – blocks human microphthalmia-associated transcription factor; O75030; AlphaScreen MITF homodimerization, bead proximity signal; inhibition, % at 2.6 µM; 0.91% of 650,000 active; AID 1259374; in the data active = inhibition above about 50%;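 also: 0% = vehicle wells with protein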
FBW7 act – human FBW7 E3 ligase activation, primary screen. Q969H0. normalized activity (activation), % at 26.1 µM. 0.13% of 650,000 active. AID 1259310. AlphaScreen FBW7–phospho-cyclin E peptide binding, activator screen; in the data active = normalized activity above about 1.9%;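 also: purified mutant Fbw7 with reduced substrate affinity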
Starred values were filed as active, the others as inactive; x = not tested or not shown.

SMILES	TEAD-YAP block	GPR151 activ	MITF primary	FBW7 act
N#Cc1c(/N=C/c2c(O)n(Cc3ccco3)c(=O)[nH]c2=O)sc2c1CCCC2	-7	1	53*	-1
CCOC(=O)C1(c2ccccc2)CCN(Cc2ccc(O)c(C(=O)OC)c2)CC1	35*	0	7	0
O=C(Nc1ccccc1)N1CNC(=N[N+](=O)[O-])NC1	-4	3	-3	0
Cc1nc2c(=O)n(C)c(=O)nc-2n(C)n1	100*	-6	22	-2
COc1cccc(C(c2c(O)[nH]c(=S)[nH]c2=O)N2CCOCC2)c1OC (centres undefined)	-12	0	9	0
Clc1ccc(CCNCc2ccccn2)c(Cl)c1	-5	-1	33	0
O=C1NC(=O)C(=Cc2ccc(Br)o2)C(=O)N1	-1	2	63*	0
C=CCOC(=O)C1C2NC(=S)NC1(C)Oc1ccccc12 (centres undefined)	36*	0	0	0
CN(C(=O)Cc1ccccc1)[C@H](CN1CCCC1)c1ccccc1	x	0	2	1.9*
CC[C@@]1(O)C(=O)OCc2c1cc1n(c2=O)Cc2cc3c(O)cccc3nc2-1	78*	-2	34	0
O=c1c2ccccc2nc(/C=C/c2ccc([N+](=O)[O-])o2)n1-c1cccc(O)c1	34*	0	3	0
C=CCN1C(=O)/C(=C/c2ccco2)C(=O)NC1=S	8	-1	77*	-1
CN1CCN(CCC(=O)OC2CC3CCC(C2)N3C)CC1 (centres undefined)	4	1	9	0
O=C1NC(=S)N(Cc2ccco2)C(=O)/C1=C\c1cccs1	-2	2	82*	-1
Nc1ncnc2c1ncn2[C@@H]1O[C@H](COP(=O)(O)CP(=O)(O)OP(=O)(O)O)[C@H](O)C1O (some centres undefined)	-4	-1	11	0
CC(=O)Nc1ccc(C(=O)Nc2ccc(Cl)cc2C(=O)c2ccccc2)cc1	-3	3	2	0
COc1ccc(CN2CCNCC2)cc1Br	19	-1	10	0
Cc1ccc2oc(C(=O)OC(C)C(C)CN(C)C)cc2c1 (centres undefined)	17	-2	10	2.5*
COc1ccc(/C=C2\CCCc3c(-c4ccccc4)cc(-c4ccccc4)[n+](C)c32)cc1	92*	1	-3	0
CCn1nc(-c2ccc([N+](=O)[O-])cc2)nc2c(=O)n(C)c(=O)nc1-2	70*	-8	9	0
O=c1cccc2n1CC1CC2CN(C(=S)Nc2ccccc2Cl)C1 (centres undefined)	6	0	-5	0
O=C(Oc1cccc2cccnc12)c1cccc(S(=O)(=O)N2CCCCCC2)c1	1	-1	-4	0
CCn1nc(/C=C/c2ccccc2)nc2c(=O)n(C)c(=O)nc1-2	33*	-6	6	-2
COc1cc([C@@H]2c3cc4c(cc3[C@@H](O)[C@H]3COC(=O)[C@H]23)OCO4)cc(OC)c1O	-9	3	11	1
COc1ccccc1/C=C1\CCCc2c(-c3ccccc3)cc(-c3ccccc3)[n+](C)c21	95*	2	14	0
SMILES	TEAD-YAP block	GPR151 activ	MITF primary	FBW7 act
CCOC(=O)C1=C(N)OC(C)=C(C(=O)OC(C)C)C12C(=O)Nc1ccccc12 (centres undefined)	5	-1	17	0
Cc1ccc2c(c1)C1CN(C)CCC1N2C(=O)Cn1nnc(-c2ccccc2Cl)n1 (centres undefined)	6	1	12	0
O=C1NC(=S)N(c2ccc(F)cc2)C(=O)/C1=C/c1ccco1	-5	0	63*	-1
N/C(=N\[N+](=O)[O-])N/N=C/c1ccc(O)c(O)c1	-5	-5	87*	1
COc1ccc(OC)c(C2=NCC(=O)Nc3c2oc2ccccc32)c1	52*	1	-4	0
CC(C)[C@]12O[C@H]1[C@@H]1O[C@]13[C@]1(O[C@H]1C[C@H]1C4=C(CC[C@@]13C)C(=O)OC4)[C@@H]2O	90*	1	3	0
CC(=O)[C@H]1CCC2C3CC[C@H]4C[C@H](O)CC[C@]4(C)C3CC[C@@]21C (some centres undefined)	-6	4	-9	0
COc1ccccc1N1CCN(C2CCCN(C(=O)Cc3sc(C)nc3C)C2)CC1 (centres undefined)	4	0	6	0
c1cc2c(cc1-c1ccc3c(c1)OCO3)COC1(CCNCC1)O2	9	-1	-10	1
CC(NCc1ccc(F)cc1)C(O)c1ccccc1 (centres undefined)	20	0	1	0
O=c1[nH]c(=S)n(Cc2ccco2)c(O)c1C=NCc1cccs1	-3	0	19	0
O=C1CC[C@@]2(O)C3Cc4ccc(O)c5c4[C@@]2(CCN3CC2CC2)[C@H]1O5	x	-1	-1	0
CC(=O)O[C@H]1CC[C@]2(C=O)C3CC[C@]4(C)[C@@H](C5=CC(=O)OC5)CC[C@]4(O)[C@@H]3CC[C@]2(O)C1 (some centres undefined)	102*	0	5	0
CCN(CC)C(=O)c1ccc(NC(=O)c2ccccn2)cc1	42*	-10	-6	0
COC1CC(O[C@H]2CC[C@]3(C=O)C4CC[C@]5(C)C(C6=CC(=O)OC6)CC[C@]5(O)C4CC[C@]3(O)C2)OC(C)C1O (some centres undefined)	101*	0	12	0
CNc1ccccc1C(=O)O	1	-3	-11	1
COc1cc([C@@H]2c3cc4c(cc3[C@H](OC(C)=O)[C@H]3COC(=O)[C@@H]23)OCO4)cc(OC)c1OC	52*	3	-6	1
Cc1nc(NC(=O)CCl)sc1C	31	0	4	0
CCOC(=O)C1C2NC(=S)N(c3c(C)cccc3C)C1(C)Oc1c(Cl)cc(Cl)cc12 (centres undefined)	-14	2	-1	0
O=C(c1cc(-c2ccccc2)on1)N1CCC2(CC1)OCCO2	-52	-5	4	0
COc1ccccc1CCNCc1cc(OC)c(OC)cc1OC	2	-2	28	0
CCOC(=O)C1=C(NC(=S)NC(=O)c2ccccc2)c2ccccc2CC12CCCC2	41*	0	17	0
COc1ccc(C2NCc3ccc4c(c3-n3cccc32)OCO4)cc1O (centres undefined)	56*	1	5	0
CCn1cnc2c(Nc3cccc(Cl)c3)nc(N[C@@H]3CCCC[C@@H]3N)nc21	46*	2	-4	0
